BAZ2B inh = blocks human BAZ2B; hit rate 4.4% among 360,000; AlphaScreen BAZ2B-H3K14Ac peptide displacement; Potency, µM (series often up to 114 µM), usual class: inhibitors; note: nearly all actives have a fitted effect of over 60% in size
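In this displacement format the biotinylated H3(5-23) peptide acetylated at Lys14 serves as ligand at 50 nM, with BAZ2B at 50 nM in PBS pH 7.4 containing 0.01% Tween-20. Donor and acceptor beads are 10 ug/mL final.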
JMJD2A Tudor inh = inhibitors of human JMJD2A Tudor domain | AID 504339 | AlphaScreen JMJD2A-Tudor / H3K4me3 peptide binding | hit rate 4.4% among 390,000 | Potency, µM (series often up to 114 µM), most hits filed as inhibitors; note: nearly all actives have a fitted effect of over 50% in size
G9a inh = G9a (human) methyltransferase inhibition; Q96KQ7; G9a H3K9 monomethylation, AlphaScreen, 2 h; Potency, µM (doses to about 102 µM), usual class: inhibitors; hit rate 8.8% among 350,000; AID 504332; note: nearly all actives have a fitted effect of over 75% in size
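Quantitative HTS format: methyltransferase activity on a biotin-tagged H3K9 peptide is measured by AlphaScreen, using a rabbit anti-monomethyl-H3K9 antibody with streptavidin donor and anti-IgG acceptor beads. Final levels are 20 nM enzyme, 500 nM peptide, 20 uM SAM; 2 h RT.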
Sfp inh = inhibitors of Bacillus subtilis Sfp phosphopantetheinyl transferase | Biochemical Sfp PPTase activity, qHTS | Potency, µM, hits mostly inhibitors | Q9F4F7 | AID 1490 | hit rate 3.5% among 310,000;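 note: the enzyme is Sfp with the accession as filed and its product quenches rhodamine fluorescence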
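Step 1, compound plus 15 nM Sfp-PPTase, 15 min, room temperature. Step 2, add rhodamine-CoA (5 uM) and BHQ-2-YbbR (12.5 uM). Step 3, read 525/598 nm fluorescence at 0 and 30 min.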
L3MBTL1 inh = L3MBTL1 (human) inhibition; Potency, µM (doses to about 57.1 µM), usual class: inhibitors; hit rate 0.66% among 230,000; AlphaScreen L3MBTL1–H3K9me1 peptide binding; Q9Y468; note: nearly all actives have a fitted effect of over 60% in size
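First, the protein-peptide complex forms for 30 min at room temperature (L3MBTL1 50 nM, biotinylated H3K9me1 peptide 75 nM). Next, compounds are pin-transferred and incubated 30 min. Finally, AlphaScreen beads are added and read after 30 min.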
HP1b chromo inh = HP1-beta chromodomain-methylated histone interaction inhibition. P83916. AlphaScreen HP1-beta / biotin-H3K9me3 peptide binding. Potency, µM (top dose mostly 114 µM), hits mostly inhibitors. hit rate 0.56% among 390,000. AID 540317; note: nearly all actives have a fitted effect of over 70% in size
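Compound inhibition of the preformed complex between 50 nM HP1-beta and 50 nM biotinylated H3K9me3 peptide was read by AlphaScreen. Buffer was PBS pH 7.4 with 0.01% Tween-20. Incubations ran 30 min at room temperature, with 10 ug/mL donor/acceptor beads.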
Each line names hits and unclear results; the compound was inactive in the other large screens. Shown are actives, neighbours in structure and some others; about 12% of the full set was active somewhere. Calls come from the whole dose curve; as a rule, active = well fitted curve in the direction sought with a large enough effect; inconclusive = small, poorly fitted or top-dose-only effect, or another doubt; inactive = no such curve, though single readings can be large; an effect the other way counts as inactive or inconclusive.

COc1ncc2nc(-c3ccccc3)c(=O)n(C)c2n1	none (no result: BAZ2B inh, JMJD2A Tudor inh, L3MBTL1 inh, HP1b chromo inh)
Cc1cccc(N2C(=O)CC(Sc3ccccc3C(=O)O)C2=O)c1 (stereo not given)	JMJD2A Tudor inh 44.7µM, G9a inh inconclusive, Sfp inh 56.2µM
COc1ccccc1Cn1c(=S)[nH]c2cc(C(=O)NCC3CCCO3)ccc2c1=O (stereo not given)	none (no result: L3MBTL1 inh)
CCOC(=O)c1c(N2C(=O)CC(Sc3ccccc3C(=O)O)C2=O)sc(C)c1C (stereo not given)	BAZ2B inh 50.1µM, Sfp inh 7.94µM (no result: G9a inh, L3MBTL1 inh)
COC(=O)c1c(NC(=O)Cn2nc(C(F)F)cc2C(F)F)sc(C)c1C	Sfp inh 56µM (no result: G9a inh)
CC(=O)N=c1c(C#N)cc2c(=O)n3ccccc3nc2n1CCCOC(C)C	Sfp inh 89µM (no result: G9a inh)
O=C(O)c1cccc(Nc2ccc3nonc3c2[N+](=O)[O-])c1	none (no result: L3MBTL1 inh)
Cc1[nH]c(=O)c(C#N)c(C)c1CCC(=O)NCc1ccc(Cl)cc1	none (no result: L3MBTL1 inh)
Cc1ccc(/C=N/n2c(-c3cccs3)n[nH]c2=S)cc1	JMJD2A Tudor inh 50µM, G9a inh 0.45µM
Cc1ccc(C(=O)CSc2nnc3ccc4ccccc4n23)cc1	none (no result: Sfp inh, L3MBTL1 inh)
CC1CC(C)CN(C(=O)COC(=O)c2c[nH]c3ccccc23)C1 (stereo not given)	L3MBTL1 inh inconclusive (no result: Sfp inh)
CN(Cc1ccccc1)Cc1nc2c([nH]1)c(=O)[nH]c(=O)n2C	JMJD2A Tudor inh 1µM
COc1ccc(N2CCN(CCCNS(=O)(=O)c3c(C)noc3/C=C/N(C)C)CC2)cc1	BAZ2B inh 35µM, G9a inh inconclusive, L3MBTL1 inh inconclusive (no result: JMJD2A Tudor inh, HP1b chromo inh)
Cc1cc(C)n2cnnc2n1	none
Cc1nn2c(C)c(C(=O)NC(C)(C)C)cnc2c1-c1ccc(F)cc1	none (no result: Sfp inh, L3MBTL1 inh)
C=CC(=O)Nc1cccc(Oc2ccnc3[nH]ccc23)c1	JMJD2A Tudor inh 79.4µM, HP1b chromo inh inconclusive (no result: BAZ2B inh, G9a inh, Sfp inh, L3MBTL1 inh)
Cc1ccc2[nH]c3c(c2c1)CN(C(=O)CN1CCN(Cc2ccc4c(c2)OCO4)CC1)CC3	JMJD2A Tudor inh 50µM, G9a inh inconclusive, HP1b chromo inh inconclusive
O=C(C[n+]1ccc2ccccc2c1)c1cccc2ccccc12	G9a inh 28.2µM (no result: L3MBTL1 inh)
O=C1Nc2ccc(Cl)cc2C(=O)C1(F)c1ccccc1 (stereo not given)	none
CCN(c1ccccc1)S(=O)(=O)c1cc2c3c(c1)C(C)C(=O)N3CCC2 (stereo not given)	none (no result: L3MBTL1 inh)
Cc1cc(C)c(OCC(O)CN2CCN(c3ccccn3)CC2)c(C)c1 (stereo not given)	BAZ2B inh 56µM, G9a inh inconclusive
O=C(Nc1cc(C(F)(F)F)ccc1N1CCCCC1)c1ccc(Br)o1	BAZ2B inh inconclusive
COc1ccc2c(c1OC)C(=O)OC2Nc1nc(-c2cc3ccccc3oc2=O)cs1 (stereo not given)	G9a inh inconclusive
CCN1C(=O)c2ccccc2S(=O)(=O)c2ccc(C(=O)NCc3ccc(C)cc3)cc21	none (no result: Sfp inh, L3MBTL1 inh)
CCC(Sc1nc2ccccc2c2nc(CCc3c(C)n[nH]c3C)nn12)C(=O)Nc1ccc(OC)cc1 (stereo not given)	none (no result: Sfp inh, L3MBTL1 inh)
CCNc1nc(NCC)nc(C(=O)Nc2ccccc2)n1	BAZ2B inh 10µM, JMJD2A Tudor inh 79µM, L3MBTL1 inh inconclusive
Cc1n[nH]c(=S)n(/N=C/c2cccs2)c1=O	JMJD2A Tudor inh 25µM, Sfp inh inconclusive
O=C1CN(C(=O)N[C@@H](Cc2ccccc2)C(=O)N[C@@H](C(=O)O)c2ccccc2)c2ccccc2N1	JMJD2A Tudor inh 32µM (no result: L3MBTL1 inh)
CCOC(=O)CCCCC(=O)c1[nH]c(=O)[nH]c1CSc1nc(-c2ccccc2)c(C#N)c(=O)[nH]1	BAZ2B inh 35µM, JMJD2A Tudor inh inconclusive, G9a inh inconclusive, Sfp inh inconclusive
Cc1ccc(NC(=O)CSc2n[nH]c(-c3ccccn3)n2)cc1	BAZ2B inh 4µM, JMJD2A Tudor inh 4µM (no result: L3MBTL1 inh)
CCn1c(SCC(=O)c2ccccc2)nnc1-c1ccoc1C	none
Cc1cc2nc(-c3ccc(OCc4ccccc4)cc3)cc(C(F)(F)F)n2n1	none (no result: Sfp inh, L3MBTL1 inh)
O=C(Nc1c(C(=O)c2ccccc2)oc2ccccc12)c1cc(=O)c2ccccc2o1	none (no result: Sfp inh, L3MBTL1 inh)

Screens deposited in PubChem BioAssay by National Center for Advancing Translational Sciences (NCATS).
